From PubChem BioAssay AID720513 (Broad Institute, 2013)
The whole screen tested about 2,100 compounds, of which about 480 (23%) were called active. Not shown: some 5% with an inconclusive outcome.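 Rule for the calls: active = fitted curve reaches 40% activation at or below the top valid concentration, in every replicate test; inconclusive = replicate tests disagree on the call; inactive = the rest, including activity in the opposite direction.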 The list is a sample of the results. Measured potencies and affinities stand elsewhere.

Experiment: activators raising PGC1a acetylation in cells, dose response, cell-based, cherry-picked samples, set 6 (AID 720513);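 note: cells made to overexpress flag tagged PGC1a plus GCN5 acetyltransferase by viral infection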
Settings: U2OS PGC1a acetylation AlphaLISA, overnight, 0 = neutral, -100 = inhibitor control; series mostly up to 19.5 µM; activation (acetylation increase): at the top concentration
For CN(C)C(=O)C[C@H]1CC[C@@H](NC(=O)C2CCC2)[C@H](CO)O1, the “activation (acetylation increase)” value was -23.8% (inactive). In the case of COCCOc1ccc(C(F)(F)F)cc1NC(=O)CN1C(=O)NC2(CCCc3ccccc32)C1=O (stereo not given), the “activation (acetylation increase)” value is reported as -4.64% (inactive). With CCOC(=O)c1[nH]c(C)c(C(=O)Nc2cc(Cl)ccc2C)c1C the “activation (acetylation increase)” value was -1.9% (inactive). With CCOC(=O)c1[nH]c2ccc(OC)cc2c1NC(=O)c1ccc2c(c1)OCO2 the “activation (acetylation increase)” value was -3.22% (inactive). With O=c1c2c(nc3c(-c4ccc(Cl)cc4)c[nH]n13)CCCC2 the “activation (acetylation increase)” value was -8.3% (inactive). With CC(C)(O)c1cc(=O)sc2nc3ccccc3n12 the “activation (acetylation increase)” value was 12.9% (inactive). In the case of O=C(NC1CCCC1)C(c1ccncc1)N(Cc1ccccc1F)C(=O)c1csnn1 (stereo not given), the “activation (acetylation increase)” value is reported as -10.3% (inactive). With O=C(NC1CCCC1)C(c1ccccc1)N(Cc1ccc(F)cc1)C(=O)c1csnn1 (stereo not given) the “activation (acetylation increase)” value was 22.9% (inactive). With C[C@@H]1CN([C@H](C)CO)C(=O)c2cccc(NC(=O)Nc3cccc4ccccc34)c2O[C@H]1CN(C)S(C)(=O)=O the “activation (acetylation increase)” value was 6.73% (inactive). For CC(=O)N(C)C[C@H]1Oc2ncc(C#CCc3ccccc3)cc2C(=O)N([C@@H](C)CO)C[C@H]1C, the “activation (acetylation increase)” value was 5.97% (inactive). In the case of C[C@@H]1CN([C@@H](C)CO)C(=O)CCCn2cc(nn2)CO[C@H]1CN(C)C(=O)Cc1ccccc1, the “activation (acetylation increase)” value is reported as 8.97% (inactive). In the case of CCn1c(=N)n(CC(=O)c2ccc(OC)c(OC)c2)c2ccccc21, the “activation (acetylation increase)” value is reported as 5.92% (inactive). In the case of CC(=O)Oc1ccc(-c2csnn2)cc1, the “activation (acetylation increase)” value is reported as 0.471% (inactive). In the case of CCCNC(=O)CN(C)C(=O)c1n[nH]c2ccccc12, the “activation (acetylation increase)” value is reported as 18.4% (inactive). In the case of O=c1[nH]c(=O)c2[nH]c(=S)[nH]c2[nH]1, the “activation (acetylation increase)” value is reported as -1.47% (inactive). With CC(C)c1ccc(NC(=O)c2n[nH]c(=O)c3ccccc23)cc1 the “activation (acetylation increase)” value was 1.85% (inactive). In the case of COc1ccc2nc3cc(Cl)ccc3c(Nc3cc(CN4CCCC4)c(O)c(CN4CCCC4)c3)c2n1, the “activation (acetylation increase)” value is reported as -57.3% (inactive). With Cc1noc(C)c1NC(=O)Nc1ccc2c(c1)C(=O)N([C@H](C)CO)C[C@@H](C)[C@@H](CN(C)S(=O)(=O)c1ccc(F)cc1)OCCCC[C@@H](C)O2 the “activation (acetylation increase)” value was 34.8% (inactive). In the case of COc1cc2[nH]c(=O)n(CCCC(=O)NCCc3ccccc3)c(=O)c2cc1OC, the “activation (acetylation increase)” value is reported as -2.35% (inactive). In the case of CCCCC(=O)NCCc1cc2c(OC)ccc(OC)c2[nH]c1=O, the “activation (acetylation increase)” value is reported as 20.3% (inactive). For COc1cccc(NC(=O)CN(C)C(=O)CNC(=O)c2ccccc2F)c1, the “activation (acetylation increase)” value was 2.56% (inactive). With Cn1nnnc1SCC(=O)NCc1cccc(C(=O)O)c1 the “activation (acetylation increase)” value was -38.1% [at 10 µM] (inactive). In the case of CCCN(C)C[C@H]1Oc2cc(C#C[C@@H](C)O)ccc2S(=O)(=O)N([C@@H](C)CO)C[C@H]1C, the “activation (acetylation increase)” value is reported as -11.5% (inactive). In the case of CCn1cc([N+](=O)[O-])c(C(=O)NCc2ccc3c(c2)OCO3)n1, the “activation (acetylation increase)” value is reported as -0.458% (inactive). With COC(=O)c1ccccc1N(C)S(=O)(=O)c1cc2c(cc1C)OCC(=O)N2 the “activation (acetylation increase)” value was -12.3% (inactive). For Cc1ccc(CNC(=O)CCS(=O)(=O)c2cc3c(cc2Cl)NC(=O)CO3)cc1, the “activation (acetylation increase)” value was 18% (inactive). In the case of COc1ccc(C2c3c(-c4ccccc4O)n[nH]c3C(=O)N2CCc2ccc(OC)c(OC)c2)cc1 (stereo not given), the “activation (acetylation increase)” value is reported as 4.33% (inactive). In the case of C#CCN(C[C@@H]1[C@@H](OC(=O)NCc2ccccc2F)[C@@H](OC(=O)NCc2ccccc2F)Cn2c(=O)ccc(=O)n21)S(=O)(=O)c1ccc(C)cc1, the “activation (acetylation increase)” value is reported as -98.8% (inactive). For COc1ccc2c(c1)c(CC(=O)OCC(N)=O)c(C)n2C(=O)c1ccc(Cl)cc1, the “activation (acetylation increase)” value was 31.9% (inactive). With COc1ccc([N+](=O)[O-])c(S(=O)(=O)c2ccc(Cl)cc2)n1 the “activation (acetylation increase)” value was -85.4% (inactive). For CN(C)C(=O)C[C@H]1C[C@@H]2c3cc(NC(=O)C4CCOCC4)ccc3O[C@@H]2[C@H](CO)O1, the “activation (acetylation increase)” value was 30.3% (inactive). For C[C@H](NC(=O)C[C@H]1C[C@@H]2c3cc(NC(=O)Nc4ccc(C(F)(F)F)cc4)ccc3O[C@@H]2[C@@H](CO)O1)c1ccccc1, the “activation (acetylation increase)” value was -4.02% (inactive). In the case of N#Cc1cccc(C#N)c1NCC1CCCO1 (stereo not given), the “activation (acetylation increase)” value is reported as 13.6% (inactive). With COCC#Cc1cnc2c(c1)C(=O)N([C@H](C)CO)C[C@@H](C)[C@@H](CN(C)C(=O)c1cccnc1)O2 the “activation (acetylation increase)” value was 4.29% (inactive). For CC1=C(C(N)=O)C(c2ccccc2)n2nc(-c3ccncc3)nc2N1 (stereo not given), the “activation (acetylation increase)” value was 36.6% (inactive). For CCN(CC)C(=O)c1sc(NC(=O)c2ccncc2)c(C(=O)OC)c1C, the “activation (acetylation increase)” value was -4.98% (inactive). For COc1ccc(OC)c(CN2CCN(C(=O)c3ccc(NS(=O)(=O)c4cccc([N+](=O)[O-])c4)cc3)CC2)c1, the “activation (acetylation increase)” value was 2.19% (inactive). For COc1ccc(NC(=O)CN(C)C(=O)c2cnc(Cl)c(Cl)c2)cc1, the “activation (acetylation increase)” value was 12.1% (inactive). For CC(=O)Nc1cccc(OCC(=O)Nc2ccccc2)c1, the “activation (acetylation increase)” value was -3.78% (inactive). For Cc1nn(CC(=O)Nc2ccc(C(C)C)cc2)c(C)c1[N+](=O)[O-], the “activation (acetylation increase)” value was -5.82% (inactive). In the case of CC(=O)Nc1ccc(NS(=O)(=O)c2ccc(C)cc2)cc1[N+](=O)[O-], the “activation (acetylation increase)” value is reported as 33.2% [at 10 µM] (inactive). With COc1ccc(OC)c(N(CC(=O)Nc2ccccc2)S(C)(=O)=O)c1 the “activation (acetylation increase)” value was 27.7% (inactive). With CC(C)Cc1nnc(NC(=O)c2cc3c(s2)CCC3)s1 the “activation (acetylation increase)” value was 5.75% (inactive). For C[C@@H]1CN([C@@H](C)CO)C(=O)c2cc(NC(=O)Nc3cccc4ccccc34)ccc2O[C@@H](C)CCCCO[C@H]1CN(C)C(=O)NC1CCCCC1, the “activation (acetylation increase)” value was 22.3% (inactive). In the case of N#Cc1ccc(C(c2ccc(C#N)cc2)n2cncn2)cc1, the “activation (acetylation increase)” value is reported as 2.17% (inactive).
